Laboratory results as given in the antibiotic and cytotoxicity screens of Wong et al. (2023).
Hit rate of the full screen: of about 39,000 compounds, about 3,300 (8.5%) were called active. What follows is part of a selection rich in actives, with near analogues and random picks from the rest.

system: HepG2; experiment: cytotoxicity call (relative viability < 0.9); conditions: 10 µM

SMILES	cytotoxicity call
CN(C)CC#Cc1ccc([C@@H]2[C@H](CO)N3C(=O)CN(C(=O)CN(C)C)C[C@@H]23)cc1	inactive
C[C@@H]1CN([C@H](C)CO)C(=O)c2cc(NC(=O)C3CCCCC3)ccc2O[C@@H](C)CCCCO[C@@H]1CN(C)Cc1ccc(C(=O)O)cc1	inactive
C[C@@H]1CN([C@H](C)CO)C(=O)Cc2cc(NC(=O)CCC(F)(F)F)ccc2O[C@H]1CN(C)C(=O)Nc1ccc(C(F)(F)F)cc1	inactive
COc1ccc(N2CCN(c3nc(NCCO)nc(N4CCOCC4)n3)CC2)cc1	inactive
C[C@H](CO)N1C[C@H](C)[C@H](CN(C)C(=O)c2cnccn2)Oc2ncc(/C=C/c3ccccc3)cc2C1=O	inactive
C=CCOC(=O)[C@@H]1[C@H]2C(=O)O[C@H](c3ccccc3)[C@H](c3ccccc3)N2[C@H](c2ccc(OCCOC(=O)[C@H]3C[C@H]4C(=O)N5CCC[C@H]5C(=O)N4[C@H]3c3ccc(O)cc3)cc2)[C@@]12C(=O)Nc1ccccc12	inactive
CC(=O)N1[C@@H](CO)[C@H](c2ccccc2)[C@@H]1CNC(=O)CN1CCOCC1	inactive
C[C@H]1CCCCO[C@H](CN(C)Cc2ccc(C(F)(F)F)cc2)[C@@H](C)CN([C@@H](C)CO)C(=O)c2cc(NS(=O)(=O)c3cccs3)ccc2O1	inactive
COc1ccc(NC(=O)Nc2ccc3c(c2)C(=O)N([C@@H](C)CO)C[C@@H](C)[C@@H](CN(C)S(C)(=O)=O)O3)cc1	inactive
Cc1ccc2ncc(-c3ccc4cc(C)ccc4n3)cc2c1	inactive
COC(=O)[C@@H](N)c1cccc(OC)c1	inactive
NCCc1ccc(O)c(O)c1	inactive
C[C@@H]1CN([C@@H](C)CO)C(=O)c2cccc(NC(=O)Nc3ccc4c(c3)OCO4)c2O[C@H]1CN(C)Cc1ccc(C(=O)Nc2ccccc2N)cc1	inactive
COc1ccc(NC(=O)N2C[C@@H](O)COC[C@@H]3O[C@H](CC(=O)NCc4ccccc4OC)CC[C@H]32)cc1	inactive
CCNC(=O)c1sc(C)nc1N	active
COc1ccc(S(=O)(=O)Nc2ccc3c(c2)C(=O)N([C@H](C)CO)C[C@H](C)[C@H](CN(C)S(=O)(=O)c2cccs2)O3)cc1	inactive
C[C@H](CO)N1C[C@H](C)[C@H](CN(C)C(=O)Nc2cccc3ccccc23)Oc2ncc(-c3cccc(C(F)(F)F)c3)cc2C1=O	inactive
C=C(NC(=O)C(=C)NC(=O)c1csc(C2=N[C@@H]3c4csc(n4)[C@@H]4NC(=O)c5csc(n5)[C@H](C(C)(O)[C@@H](C)O)NC(=O)[C@H]5CSC(=N5)/C(=C/C)NC(=O)[C@H]([C@@H](C)O)NC(=O)c5csc(n5)[C@]3(CC2)NC(=O)[C@@H](C)NC(=O)C(=C)NC(=O)[C@@H](C)NC(=O)[C@@H]([C@H](C)CC)N[C@H]2C=Cc3c([C@@H](C)O)cc(nc3[C@@H]2O)C(=O)O[C@H]4C)n1)C(N)=O (some centres undefined)	inactive
C[C@H](CO)N1C[C@H](C)[C@@H](CN(C)Cc2ccc(-c3ccccc3)cc2)Oc2ccc(NC(=O)Cn3cnnn3)cc2CC1=O	inactive
C[C@H]1CN([C@@H](C)CO)C(=O)Cc2cc(NS(=O)(=O)c3ccc(Cl)cc3)ccc2O[C@H]1CN(C)Cc1ccc(Oc2ccccc2)cc1	active
COc1ccc2c3c([nH]c2c1)[C@H](CO)N(C[C@]13CCN(CC1)S(=O)(=O)C)C(=O)Nc1ccc(cc1)F	inactive
C[C@@H]1CN([C@H](C)CO)C(=O)c2cccc(NS(=O)(=O)c3cccs3)c2O[C@H]1CN(C)S(=O)(=O)c1ccccc1	inactive

SMILES	cytotoxicity call
COc1cccc(NC(=O)N(C)C[C@H]2Oc3ncc(C#Cc4ccncc4)cc3C(=O)N([C@@H](C)CO)C[C@@H]2C)c1	active
C[C@H]1CCCCO[C@H](CN(C)C(=O)C2CCCCC2)[C@@H](C)CN([C@@H](C)CO)C(=O)c2cc(NC(=O)Nc3ccc4c(c3)OCO4)ccc2O1	inactive
O=C(N[C@H]1CC[C@H](CCNS(=O)(=O)c2ccccc2)O[C@@H]1CO)c1cnccn1	inactive
CCOC(=O)CCn1cc(F)c(=O)[nH]c1=O	inactive
C[C@@H]1CCCCO[C@H](CN(C)C(=O)CCC(F)(F)F)[C@H](C)CN([C@@H](C)CO)C(=O)c2cc(NC(=O)CCCCCC(=O)Nc3ccccc3N)ccc2O1	inactive
Cc1ccc(S(=O)(=O)N(C)C[C@@H]2OCCCC[C@H](C)Oc3ccc(NC(=O)c4ccccc4)cc3C(=O)N([C@H](C)CO)C[C@@H]2C)cc1	inactive
COCC(=O)N1C[C@]2(CCN(CC2)C(=O)CN2CCOCC2)c2c([nH]c3cc(ccc23)OC)[C@@H]1CO	inactive
C[C@@H]1CN([C@@H](C)CO)C(=O)c2cc(NC(=O)Cc3cn(C)c4ccccc34)ccc2O[C@@H]1CN(C)Cc1ccc(Cl)c(Cl)c1	active
COc1ccc(S(=O)(=O)N(C)C[C@H]2Oc3c(cccc3N(C)C)C(=O)N([C@@H](C)CO)C[C@H]2C)cc1	inactive
COc1ccc(S(=O)(=O)N(C)C[C@H]2Oc3c(NS(=O)(=O)c4cn(C)cn4)cccc3C(=O)N([C@H](C)CO)C[C@@H]2C)cc1	inactive
CCSC(=O)NC1CCCCC1	inactive
COc1ccc(S(=O)(=O)Nc2ccc3c(c2)C(=O)N([C@@H](C)CO)C[C@H](C)[C@@H](CN(C)Cc2ccc(Cl)c(Cl)c2)O3)cc1	inactive
CCCN(C)C[C@@H]1OCCCC[C@H](C)Oc2ccc(NC(=O)Nc3ccc(F)cc3)cc2C(=O)N([C@H](C)CO)C[C@@H]1C	inactive
C[C@@H]1CN(S(=O)(=O)N2CCN(C(=O)c3[nH]nc4ccccc34)CC2)C[C@H](C)O1	inactive
C[C@@H]1CN([C@H](C)CO)S(=O)(=O)c2ccc(C#Cc3ccncc3)cc2O[C@H]1CN(C)C(=O)c1ccncc1	active
CN1CCN(C(=O)C[C@@H]2C=C[C@@H](NC(=O)Nc3ccccc3F)[C@H](CO)O2)CC1	inactive
C[C@@H]1CN([C@H](C)CO)C(=O)Cc2cc(NS(=O)(=O)c3ccc(Cl)cc3)ccc2O[C@@H]1CN(C)C(=O)Nc1ccc(C(F)(F)F)cc1	inactive
C[C@@H]1CCCCO[C@@H](CN(C)Cc2ccc3c(c2)OCO3)[C@H](C)CN([C@H](C)CO)C(=O)c2cc(NC(=O)Nc3ccc(F)cc3)ccc2O1	active
C[C@@H]1CCCCO[C@H](CN(C)C(=O)C2CCCCC2)[C@H](C)CN([C@@H](C)CO)C(=O)c2cc(NS(=O)(=O)c3cccs3)ccc2O1	inactive
COc1ccc(S(=O)(=O)N(C)C[C@@H]2Oc3ncc(-c4cccc(OC)c4)cc3C(=O)N([C@H](C)CO)C[C@@H]2C)cc1	inactive
COc1ccc(CN(C)C[C@H]2OCCCC[C@@H](C)Oc3ccc(NC(=O)C4CCCCC4)cc3C(=O)N([C@@H](C)CO)C[C@H]2C)cc1	inactive
CC(=O)O[C@H]1CC[C@]2(C)[C@H]3CC[C@@]4(C)[C@H](c5ccoc5)OC(=O)[C@H]5O[C@]54[C@]3(C)[C@H](OC(C)=O)C[C@H]2C1(C)C	inactive
